According to PubChem BioAssay (EPA / NIEHS):
The source made the active and inactive calls. The calls were made as follows: active = hit-call score of the fitted dose curve at least 0.9, where 1 is the maximum; inactive = score below 0.9.

Experiment: Tanguay_ZF_120hpf_TCHR: Oregon State University Tanguay Lab 120 Hour Post-fertilization zebrafish Assay for Touch Responsive (AID 2284403)
Method: Tanguay_ZF_120hpf is a whole embryo, multiplexed endpoint assay using zebrafish larvae exposed for 120 hours post fertilization on a 96-well plate.Tanguay_ZF_120hpf_TCHR is one of one assay component(s) measured or calculated from the Tanguay_ZF_120hpf assay. It is designed to make measurements of zebrafish development as detected with brightfield microscopy of developing zebrafish embryos.Data from the assay component Tanguay_ZF_120hpf_TCHR was analyzed into 1 assay endpoints. This assay endpoint, Tanguay_ZF_120hpf_TCHR, was analyzed in the positive analysis fitting direction relative to DMSO as the negative control and baseline of activity. Using a type of morphology reporter, gain-of-signal activity can be used to understand changes in developmentals as they relate to the whole embryo. To generalize the intended target to other relatable targets, this assay endpoint is annotated to the zebrafish development intended target family, where the subfamily is embryonic functional response.
Zebrafish husbandry: Tropical 5D wild-type adult zebrafish were housed in at an approximate density of 1000 per 100 gallon tank at the Sinnhuber Aquatic Research Laboratory, Oregon State University, Corvallis, OR. Each tank was kept at standard laboratory conditions of 28C on a 14-h light/10-h dark photoperiod in fish water consisting of reverse osmosis water supplemented with a commercially available salt (Instant Ocean). Spawning funnels were placed into the tanks the night prior, and embryos were collected and staged. To increase bioavailability, the chorion was enzymatically removed using pronase (63.6mg/ml, >/= 3.5U/mg, Sigma-Aldrich: P5147) at 4 hours post fertilization (hpf) using a custom automated dechorionator.Chemical exposures: Six hpf dechorionated embryos were placed 1 embryo per well in a 96-well plate prefilled with 90 ul of EM using automated embryo placement systems (AEPS). Ten microliters of each row of dilution plate 2 was added to 2 exposure plates. The final DMSO concentration used was 0.64% (vol/vol). Thirty-two embryos were also exposed to 5uM trimethyltin chloride (positive control). Plates were sealed to prevent evaporation and foil covered to reduce light exposure and kept in a 28C incubator. Embryos were statically exposed until 120 hpf. At 24 hpf, embryos were assessed for photomotor response using a custom photomotor response analysis tool (PRAT) and for developmental toxicity endpoints (MO24: mortality at 24 hpf, DP: developmental progression, SM: spontaneous movement, and NC: notochord distortion). At 120 hpf, locomotor activity was measured using Viewpoint Zebralab and assessed for 13 endpoints. Zebrafish acquisition and analysis program (ZAAP), a custom program designed to inventory, acquire, and manage zebrafish data, was used to collect developmental endpoints as either present or absent (i.e., binary responses were recorded). If mortality occurred for an embryo (at either 24 or 120 hpf), the non-mortality endpoints were not measured.

Row | Structure (SMILES) | outcome
1 | O=C(F)C1(F)C(F)(F)C(F)(F)C(F)(F)C(F)(F)C1(F)F | inactive
2 | O=C(O)C(F)(F)C(F)(F)C(F)(F)OC(F)(F)F | inactive
3 | CCN(CCO)S(=O)(=O)C(F)(F)C(F)(F)C(F)(F)C(F)(F)C(F)(F)C(F)(F)C(F)(F)C(F)(F)F | inactive
4 | NC(=O)C(F)(F)C(F)(F)C(F)(F)F | inactive
5 | CO[Si](C)(CCC(F)(F)C(F)(F)C(F)(F)C(F)(F)C(F)(F)C(F)(F)F)OC | inactive
6 | O=C(O)CCC(F)(F)C(F)(F)C(F)(F)C(F)(F)C(F)(F)C(F)(F)C(F)(F)F | inactive
7 | OCC(O)CC(F)(F)C(F)(F)C(F)(F)C(F)(F)F (configuration not stated) | inactive
8 | C=CC(=O)OCC(F)(F)C(F)(F)C(F)(F)C(F)(F)C(F)(F)C(F)(F)C(F)(F)C(F)F | inactive
9 | OCC(F)(F)C(F)(F)C(F)(F)C(F)(F)C(F)(F)C(F)(F)C(F)(F)C(F)(F)CO | inactive
10 | CCOC(=O)CC(=O)C(F)(F)C(F)(F)F | inactive
11 | C[Si](Cl)(Cl)CCC(F)(F)C(F)(F)C(F)(F)C(F)(F)C(F)(F)C(F)(F)F | inactive
12 | NS(=O)(=O)C(F)(F)C(F)(F)C(F)(F)C(F)(F)C(F)(F)C(F)(F)F | inactive
13 | NC(=O)C(F)(F)C(F)(F)C(F)(F)C(F)(F)C(N)=O | inactive
14 | O=C(O)C(F)(F)C(F)(F)C(F)(F)C(=O)O | inactive
15 | NC(=O)C(F)(F)C(F)(F)C(F)(F)C(F)(F)C(F)(F)C(F)(F)C(F)(F)F | inactive
16 | O=C(O)C(F)(F)C(F)(F)C(F)(F)OC(F)(C(F)(F)F)C(F)(F)F | inactive
17 | NC(O)(C(F)(F)F)C(F)(F)F | inactive
18 | OCCCCC(F)(F)C(F)(F)C(F)(F)C(F)(F)F | inactive
19 | CNS(=O)(=O)C(F)(F)C(F)(F)C(F)(F)C(F)(F)C(F)(F)C(F)(F)C(F)(F)C(F)(F)F | inactive

Row | Structure (SMILES) | outcome
20 | O=S(=O)(O)CCC(F)(F)C(F)(F)C(F)(F)C(F)(F)F | inactive
21 | NC(=O)C(F)(F)C(F)(F)C(F)(F)C(F)F | inactive
22 | O=S(=O)(OCC(F)(F)F)C(F)(F)C(F)(F)C(F)(F)C(F)(F)F | inactive
23 | C=CC(=O)OCCC(F)(F)C(F)(F)C(F)(F)C(F)(F)F | inactive
24 | OCCCC(F)(F)C(F)(F)C(F)(F)C(F)(F)C(F)(F)C(F)(F)C(F)(F)C(F)(F)F | inactive
25 | FC(F)(F)C(F)(F)C(F)(F)CC1CO1 (configuration not stated) | inactive
26 | COC(F)(C(F)F)C(F)(F)F (configuration not stated) | inactive
27 | FC(F)(F)C(F)(F)C(F)(F)C(F)(F)C(F)(F)C(F)(F)C(F)(F)CCI | inactive
28 | O=S(=O)(O)CCC(F)(F)C(F)(F)C(F)(F)C(F)(F)C(F)(F)C(F)(F)C(F)(F)C(F)(F)F | inactive
29 | O=S(=O)(Cl)C(F)(F)C(F)(F)C(F)(F)C(F)(F)C(F)(F)C(F)(F)C(F)(F)C(F)(F)F | inactive
30 | OC(O)C(F)(F)C(F)(F)F | inactive
31 | O=C(O)CCC(F)(F)C(F)(F)C(F)(F)F | inactive
32 | OCC(O)CC(F)(F)C(F)(F)C(F)(F)C(F)(F)C(F)(F)C(F)(F)C(F)(F)C(F)(F)F (configuration not stated) | inactive
33 | OCC(F)(F)C(F)(F)C(F)(F)CO | inactive
34 | OCC(F)(F)C(F)(F)C(F)(F)C(F)(F)C(F)(F)C(F)(F)CO | inactive
35 | CN(C(=O)C(F)(F)C(F)(F)C(F)(F)F)[Si](C)(C)C | inactive
36 | C=CC(=O)OCC(F)(F)C(F)(F)C(F)(F)COC(=O)C=C | inactive
37 | FC(F)(F)C(F)(F)C(F)(F)C(F)(F)C(F)(F)C(F)(F)CC[Si](Cl)(Cl)Cl | inactive
